aSyn 5UTR act = Activators via SNCA 5'UTR binding, MLPCN | alpha-synuclein 5'UTR reporter, activators screen | activity score, % (tested at 7.5 µM), hits read low | 300,000 tested, 7.1% active | AID 1814, 2009; in the data active = activity score below about -60%
Starred values were filed as active, the others as inactive. These entries were drawn from the full list.

SMILES | aSyn 5UTR act
O=C(Nc1ccc2c(c1)CCC2)Nc1ccc(F)cc1F | -129*
O=C(NCc1cccs1)c1cc2c(s1)CCCC2 | -142*
COc1ccc(NC(=O)c2cnn(-c3ccccc3)c2C)cc1OC | -153*
CCOC(=O)c1sc(=NC(=O)c2ccc(F)cc2)n(C)c1C | -104*
COc1cc(C=O)ccc1OCCSc1ccc(C)cc1 | -129*
Cc1cc(C(=O)Nc2cnc3ccccc3c2)ccc1[N+](=O)[O-] | -132*
CCc1ccc(NC(=O)Nc2ccon2)cc1 | -136*
O=C(Nc1cc(Br)ccc1O)c1cc(-c2ccc3c(c2)OCO3)on1 | -108*
O=c1c2ccccc2ncn1-c1ccc2c(c1)OCCO2 | -111*
CNS(=O)(=O)c1ccc2nc(NC(=O)/C=C/c3ccco3)sc2c1 | -230*
O=Cc1ccc(-c2nc3ccccc3s2)o1 | -98*
CCCC(=O)N1CCCC(C(=O)c2cccc(OC(C)C)c2)C1 (stereo not drawn) | -80*
COc1cccc(NC(=O)CSc2ccccn2)c1 | -144*
CC1(C)N=C(N)N=C(N)N1c1ccc(Oc2ccc(Cl)cc2)c(Cl)c1 | 85
O=C(O)c1ccc2oc(SCC(=O)N3CCCCC3)nc2c1 | -88*
COc1ccc2nc(NC(=O)c3ccc4ncsc4c3)sc2c1 | -134*
O=c1oc2ccccc2c(Nc2ccc3ccccc3c2)c1[N+](=O)[O-] | -94*
Cc1cccc(C(=O)Nc2nc(C)c(C(=O)Nc3ccc4c(c3)CCC4)s2)c1 | -121*
Cc1ccc(N2C(=O)/C(=C/c3ccco3)SC2=S)cc1 | -94*
Cc1ccc(N2C(=O)c3cccc4c([N+](=O)[O-])ccc(c34)C2=O)c2cccnc12 | 56
COC(=O)c1ccccc1NC(=O)CC(=O)Nc1ccccc1C(=O)OC | -64*
Cc1cnc(NC(=O)COc2ccccc2)s1 | -142*
COc1ccc(-c2cn3cccc(C)c3n2)cc1F | -149*
Cc1cc(C(F)(F)F)c2c(N)c(C(=O)Nc3cc(C)on3)sc2n1 | -125*
Cc1ccc(C)c(NC(=O)c2cc(-c3cc(C)ccc3O)n[nH]2)c1 | -211*
SMILES | aSyn 5UTR act
COc1cccc(-c2nnn(CC(=O)N3CCCCC3)n2)c1 | -74*
Cc1ccc2nc(-c3ccc(NC(=O)COC(=O)c4ccc(=O)[nH]c4)cc3)sc2c1 | -67*
COc1ccc2c(c1OC)C(=O)N(c1cccc(C)c1)C2 | -114*
O=C(Nc1nc2ccccc2[nH]1)c1ccccc1[N+](=O)[O-] | -118*
Cc1ccc(OC(=O)COc2ccccc2C)c(-n2nc3ccccc3n2)c1 | -233*
CC1CC1C(=O)OCc1cc(=O)n2cc(Br)ccc2n1 (stereo not drawn) | -148*
O=C(NNC(=O)c1ccccc1O)c1cccc(Br)c1 | -133*
O=C(CN1CCN(Cc2ccccc2Cl)CC1)N/N=C/C=C/c1ccco1 | -77*
O=C1/C(=C\Nc2ccc(OC(F)(F)F)cc2)CCN1c1ncccn1 | -201*
Cc1ccc(-c2cn(-c3ccccc3F)c(=S)[nH]2)cc1 | -124*
CC(=O)c1ccc(N2CCN(C(=O)c3ccc(Cn4c(=S)[nH]c5ccc(N6CCOCC6)cc5c4=O)cc3)CC2)cc1 | -72*
N#CC(C(=O)C12CC3CC(CC(C3)C1)C2)c1nc2ccccc2[nH]1 (stereo not drawn) | -74*
CSc1nnc(-c2ccccc2N=Cc2c(C)[nH]n(-c3ccc4ccccc4c3)c2=O)c(=O)[nH]1 | -73*
O=C(c1cccc(-c2nnc(-c3ccccc3)o2)c1)N1CCCCC1 | -76*
Clc1ccc(CSc2ccc(-c3ccco3)nn2)cc1 | -165*
Clc1ccc(-c2csc(N/N=C\c3cccnc3)n2)cc1 | -77*
CC(=O)Nc1ccc(-c2csc(NC(=O)c3ccc(C)o3)n2)cc1 | -83*
CCOC(=O)c1csc(-c2ccc([N+](=O)[O-])cc2)n1 | -67*
CCn1nnnc1SCC(=O)Nc1nc2ccccc2s1 | -86*
Cc1ccc(NCCC(=O)c2cccs2)cc1 | -164*
Cc1nc(NC(=O)c2cccnc2)ccc1Br | -83*
CC(Cc1cccs1)NC(=O)Nc1cccc(Cl)c1 (stereo not drawn) | -62*
CC(/C=C/c1ccc(N(C)C)cc1)=N\N=C(/N)SC1CC(=O)N(c2ccc(C(=O)O)cc2)C1=O (stereo not drawn) | -68*
Cc1cc(C(=O)N/N=C/c2ccc(C)o2)c2ccccc2n1 | 65
O=C(NC(=S)Nc1ccc(N2CCOCC2)cc1)c1cccc(Cl)c1 | -72*
SMILES | aSyn 5UTR act
CC(C)C(=O)Nc1cccc(NC(=S)NC(=O)c2cccs2)c1 | -126*
N#Cc1cc2c(nc1SCc1ccncc1)CCC2 | -95*
Cc1ccc(C(=O)O/N=C(\N)c2ccccc2)c(Cl)c1 | 85
CCOC(=O)c1ccc(-c2ccc(C=O)o2)cc1 | -146*
CC(=O)c1cnc2nc(SCc3ccccc3)nn2c1C | -157*
O=C1/C(=N\S(=O)(=O)c2cccs2)C([n+]2ccc(CCCc3ccccc3)cc2)=C([O-])c2ccccc21 | 91
Cc1c(C(=O)Nc2cccc(F)c2)cnn1-c1ccccc1 | -212*
Cc1ccc(NC(=O)Nc2cccnc2)cc1Cl | -111*

Assay outcomes: PubChem BioAssay, Broad Institute
